In PubChem BioAssay:
A number with no mark means an inactive call. How the calls were made is not given here.

Target: Pantothenate synthetase (Mycobacterium tuberculosis (strain ATCC 25618 / H37Rv)) (UniProt P9WIL5)
Experiment: Coupled enzyme confirmation of inhibitors against recombinant Mtb PanC (AID 375);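 further: 0% = full reaction with vehicle and 100% = no enzyme background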
Conditions: coupled enzyme assay; at 10 µM, stronger effect = higher value

Chain of Pantothenate synthetase (Mycobacterium tuberculosis (strain ATCC 25618 / H37Rv)) (P9WIL5 whole entry, looked up): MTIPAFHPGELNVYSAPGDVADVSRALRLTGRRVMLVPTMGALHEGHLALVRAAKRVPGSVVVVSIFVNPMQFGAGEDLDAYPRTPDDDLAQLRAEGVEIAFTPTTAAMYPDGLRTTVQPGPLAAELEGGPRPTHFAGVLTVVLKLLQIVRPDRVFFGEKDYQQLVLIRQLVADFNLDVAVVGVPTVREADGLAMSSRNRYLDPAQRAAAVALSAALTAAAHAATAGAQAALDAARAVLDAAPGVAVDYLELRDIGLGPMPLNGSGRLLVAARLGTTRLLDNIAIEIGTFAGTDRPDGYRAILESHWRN

SMILES | inhibition
CC(=O)N1CCc2cc(S(=O)(=O)CCC(=O)Nc3cccc(F)c3)ccc21 | 0%
Cc1ccc(C(=O)C2COC(=O)C2)cc1 (stereo not given) | 0%
CN(C)CCC=C1c2ccccc2CCc2ccccc21 | 0%
CCN1CCN(c2nc3c(c(=O)[nH]c(=O)n3C)n2CCSc2nc3ccccc3s2)CC1 | 3%
O=C(O)c1ccc(-n2nnnc2Oc2ccccc2C(=O)N2CCOCC2)cc1 | 4%
CN(C)CCCN1c2ccccc2Sc2ccccc21 | 0%
O=C(CC1Oc2ccccc2NC1=O)NCCCN1CCOCC1 (stereo not given) | 0%
CCOC(=O)N1CCC(NC(=O)C2CCCN2C(=O)OCc2ccccc2)CC1 (stereo not given) | 5%
NC(=O)c1sc2nc(N3CCCCC3)c3c(c2c1N)CCCC3 | 0%
CC(C)Nc1ncnc2c1cnn2-c1ccccc1 | 0%
Cc1nnc(SCC(=O)NCCN2C(=O)CSC2=O)s1 | 7%
Cc1ccc(CN2C(=O)CCC2C(=O)NCCCN2CCCC(C)C2)cc1 (stereo not given) | 1%
O=C(CC(SCCO)c1ccc2c(c1)OCO2)c1ccco1 (stereo not given) | 0%
COc1ccc(OC)c(C2/C(=C(\O)c3ccc4c(c3)OCCO4)C(=O)C(=O)N2CCCN(C)C)c1 (stereo not given) | 0%
CCc1ccc(C2CC(c3cccc(OC)c3)n3nc(N)nc3N2)cc1 (stereo not given) | 3%
O=S(=O)(NCc1cccnc1)c1cccc2nsnc12 | 12%
CCOC(=O)C1=C(NC#N)OC(C)=C(C)C1c1ccc(O)cc1 (stereo not given) | 0%
Cn1c(=O)c2c(nc(SCCCC#N)n2Cc2c(F)cccc2Cl)n(C)c1=O | 0%
CCOC(=O)N1CCC(Nc2nc3ccccc3n3cnnc23)CC1 | 10%
O=C(NCCc1ccccc1)C1CCCN(S(=O)(=O)c2cccs2)C1 (stereo not given) | 9%

SMILES | inhibition
CCOC(=O)c1cc2c(=O)n3ccccc3nc2n(CC2CCCO2)c1=NC(C)=O (stereo not given) | 4%
CCCCCn1c(N2CCN(Cc3ccccc3)CC2)nc2c1c(=O)[nH]c(=O)n2C | 6%
COC(=O)CCCCCNc1ccc(C(=O)OC)cc1N | 0%
O=C(CN1C(=O)c2ccccc2S1(=O)=O)Nc1ccc(S(=O)(=O)N2CCCCCC2)cc1 | 6%
Cc1nc2c(c(=O)n1CC1CCCO1)c1nc3ccccc3nc1n2CC(C)C (stereo not given) | 0%
CC(=O)Nc1ccc(S(=O)(=O)N2CCN(C(C)CCc3ccccc3)CC2)cc1 (stereo not given) | 2%
CCOC(=O)C1CCN(CC(=O)Nc2c(C(=O)OC)[nH]c3ccc(Cl)cc23)CC1 | 5%
CCOC(=O)N1CCN(C(=O)c2cnn(-c3ccccc3)c2NC(=O)c2ccccc2F)CC1 | 0%
COc1ccc(-c2cc(C(F)(F)F)n3nc(C(=O)N4CCOCC4)nc3n2)cc1 | 8%
COc1ccccc1N1CCN(Cc2nnnn2CCc2ccccc2)CC1 | 0%
CCOC(=O)C1CCN(C(=O)c2ccc(Cl)c(Cl)c2)CC1 | 8%
COc1nc(-c2ccc(Cl)cc2)ccc1-c1noc(-c2ccncc2)n1 | 4%
CCOC(=O)c1cnc(-n2cc(C)cn2)nc1Nc1ccccc1OC | 0%
CC(=O)Nc1ccc(OCC(O)CN2CCN(c3cccc(Cl)c3)CC2)cc1 (stereo not given) | 3%
Cc1cc2c(cc(C(=O)OCC(=O)NCc3cccs3)n2C(C)C)o1 | 0%
C=C(Cl)COc1ccc2c(C)cc(=O)oc2c1 | 2%
CC(C)[C@H](NC(=O)OC(C)(C)C)c1nnc(SCC(=O)Nc2ccc(Br)cc2)o1 | 0%
CCOC(=O)c1c(C(F)(F)C(F)(F)C(F)(F)C(F)(F)F)n[nH]c1C | 8%
CC1(C)OC(=O)C(=CNC(CCC(N)=O)C(=O)O)C(=O)O1 (stereo not given) | 3%
COc1ccc(C2CC(c3ccc(Cl)cc3Cl)Nc3nc(N)nn32)cc1 (stereo not given) | 0%
